Calls of active or inactive are those of the source.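 The calls were made as follows, unless noted: active = normalized viability below 100% at a tested concentration; inactive = the rest.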

Consider four molecules from PubChem BioAssay.

Experiment [1] in a line: sensitizers of A549 cells to miR-34 induction, primary screen, imaging, A549 dox-inducible miR-34, nuclei and caspase counts (AID 1347080;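 active = compounds whose cell count with miR-34 switched on is under 0.7 times the count with it off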). Particulars: A549 miR-34 inducible, Hoechst nuclei count, 48 h.
Experiment [2] in a line: survival rescue of mitochondrial mutant cells in low glucose, primary screen, MELAS cybrids, Rieske KO mouse fibroblasts, CellTiter-Glo (AID 1508586;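 active = mean z-score across replicates of 1.96 or higher in either the MELAS or the Rieske mutant cell line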;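 also: z relative to plate mean and SD of compound and empty wells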). (Cellular ATP, detected with luciferase, serves as a proxy for viable cell number.)
A short description of experiment [3]: ovarian cancer cell viability with rucaparib, profiling panel, oncology-focused library, rucaparib conditional (AID 1508598). Particulars: patient-derived ovarian cancer cells, CellTiter-Glo viability, 144 h, stronger effect = lower value.
The mark [4] stands for this setting: stronger effect = lower value, cell number ratio, induced over uninduced.
Where [5] appears, read: measured here: relative caspase fold change +Dox/-Dox.
Where [6] appears, read: measured here: total cells with miR-34 induction, stronger effect = lower value.
[7] abbreviates: measured here: total cells without miR-34 induction.
Where [8] appears, read: MELAS cybrid survival, CellTiter-Glo 48 h, stronger effect = higher value.
[9] abbreviates: Rieske KO mouse fibroblast survival, CellTiter-Glo 72 h.
Setting [10] is: at 0.000305 µM, OCI-C5x cells, with rucaparib 10 µM, 100% = cells with rucaparib alone.
Where [11] appears, read: at 0.000305 µM, OCI-C5x cells, without rucaparib.
Where [12] appears, read: at 0.000305 µM, OCI-P5x cells, with rucaparib 20 µM, 100% = cells with rucaparib alone.
Where [13] appears, read: at 0.000305 µM, OCI-P5x cells, without rucaparib.
[14] abbreviates: at 0.00122 µM, OCI-C5x cells, with rucaparib 10 µM, 100% = cells with rucaparib alone.
Where [15] appears, read: at 0.00122 µM, OCI-C5x cells, without rucaparib.
[16] abbreviates: at 0.00122 µM, OCI-P5x cells, with rucaparib 20 µM, 100% = cells with rucaparib alone.
Where [17] appears, read: at 0.00122 µM, OCI-P5x cells, without rucaparib.
Where [18] appears, read: at 0.00488 µM, OCI-C5x cells, with rucaparib 10 µM, 100% = cells with rucaparib alone.
Setting [19] is: at 0.00488 µM, OCI-C5x cells, without rucaparib.
Setting [20] is: at 0.00488 µM, OCI-P5x cells, with rucaparib 20 µM, 100% = cells with rucaparib alone.
The mark [21] stands for this setting: at 0.00488 µM, OCI-P5x cells, without rucaparib.
Where [22] appears, read: at 0.0195 µM, OCI-C5x cells, with rucaparib 10 µM, 100% = cells with rucaparib alone.
Where [23] appears, read: at 0.0195 µM, OCI-C5x cells, without rucaparib.
Where [24] appears, read: at 0.0195 µM, OCI-P5x cells, with rucaparib 20 µM, 100% = cells with rucaparib alone.
The mark [25] stands for this setting: at 0.0195 µM, OCI-P5x cells, without rucaparib.
Where [26] appears, read: at 0.0781 µM, OCI-C5x cells, with rucaparib 10 µM, 100% = cells with rucaparib alone.
Where [27] appears, read: at 0.0781 µM, OCI-C5x cells, without rucaparib.
The mark [28] stands for this setting: at 0.0781 µM, OCI-P5x cells, with rucaparib 20 µM, 100% = cells with rucaparib alone.
Setting [29] is: at 0.0781 µM, OCI-P5x cells, without rucaparib.
Where [30] appears, read: at 0.313 µM, OCI-C5x cells, with rucaparib 10 µM, 100% = cells with rucaparib alone.
Setting [31] is: at 0.313 µM, OCI-C5x cells, without rucaparib.
The mark [32] stands for this setting: at 0.313 µM, OCI-P5x cells, with rucaparib 20 µM, 100% = cells with rucaparib alone.
Where [33] appears, read: at 0.313 µM, OCI-P5x cells, without rucaparib.

With `OC(CC1c2ccccc2-c2cncn21)C1CCCCC1` (stereo not given), the fold change was 0.992 (inactive) in experiment [1] (setting [4]) and 0.351 in experiment [1] (setting [5]). The cell count in experiment [1] (setting [6]) amounted to 8340; in experiment [1] (setting [7]) it was 8410. The z-score is -0.436 (inactive) in experiment [2] (setting [8]) and -0.0844 in experiment [2] (setting [9]).

Consider `CCN(C)C(=O)Oc1cccc(C(C)N(C)C)c1` (stereo not given), for which the fold change in experiment [1] (setting [4]) was 0.91 (inactive); in experiment [1] (setting [5]) it was 0.79. Besides, the values for the cell count in experiment [1] (setting [6]) and in experiment [1] (setting [7]) were 8110 and 8910, respectively. The z-score in experiment [2] (setting [8]) is -0.173 (inactive); in experiment [2] (setting [9]), 0.451.

Usually viability stands for a read-out of living cells in per cent, often relative to untreated cells. Consider `CCNC(=O)c1noc(-c2cc(Cl)c(O)cc2O)c1-c1ccc(OC)cc1`, for which the fold change in experiment [1] (setting [4]) was 0.987 (inactive); in experiment [1] (setting [5]) it was 0.496. For the same molecule, the cell count in experiment [1] (setting [6]) is 2390; in experiment [1] (setting [7]), 2420. Moreover, the z-score was 2.58 (active) in experiment [2] (setting [8]) and -1.9 in experiment [2] (setting [9]). Further, the viability was 129% (inactive) in experiment [3] (setting [10]); 113% (inactive) in experiment [3] (setting [11]); 105% (inactive) in experiment [3] (setting [12]); 98% (active) in experiment [3] (setting [13]); 120% (inactive) in experiment [3] (setting [14]); 120% (inactive) in experiment [3] (setting [15]). For the same molecule, the viability in experiment [3] (setting [16]) was 101% (inactive); in experiment [3] (setting [17]) it was 102% (inactive); in experiment [3] (setting [18]), 138% (inactive); in experiment [3] (setting [19]), 120% (inactive); in experiment [3] (setting [20]), 100% (inactive); in experiment [3] (setting [21]), 101% (inactive). Besides, the viability in experiment [3] (setting [22]) is 181% (inactive); in experiment [3] (setting [23]) it was 140% (inactive); in experiment [3] (setting [24]) it was 33.1% (active); in experiment [3] (setting [25]), 82.6% (active); in experiment [3] (setting [26]), 73.6% (active); in experiment [3] (setting [27]) it was 39.7% (active). The viability in experiment [3] (setting [28]) is 17.1% (active); in experiment [3] (setting [29]), 9.14% (active); in experiment [3] (setting [30]), 39% (active); in experiment [3] (setting [31]), 22.6% (active); in experiment [3] (setting [32]) it was 12% (active); in experiment [3] (setting [33]), 7.17% (active). For the same molecule, the viability was 9.37% (active) in experiment [3] (at 1.25 µM, OCI-C5x cells, with rucaparib 10 µM, 100% = cells with rucaparib alone); 6.36% (active) in experiment [3] (at 1.25 µM, OCI-C5x cells, without rucaparib); 4.69% (active) in experiment [3] (at 1.25 µM, OCI-P5x cells, with rucaparib 20 µM, 100% = cells with rucaparib alone); 4.76% (active) in experiment [3] (at 1.25 µM, OCI-P5x cells, without rucaparib); 8.73% (active) in experiment [3] (at 5 µM, OCI-C5x cells, with rucaparib 10 µM, 100% = cells with rucaparib alone); 6.88% (active) in experiment [3] (at 5 µM, OCI-C5x cells, without rucaparib). Moreover, the viability was 4.38% (active) in experiment [3] (at 5 µM, OCI-P5x cells, with rucaparib 20 µM, 100% = cells with rucaparib alone) and 3.37% (active) in experiment [3] (at 5 µM, OCI-P5x cells, without rucaparib).

For `Cc1[nH]c(C=C2C(=O)Nc3ccc(S(=O)(=O)N(C)c4cccc(Cl)c4)cc32)c(C)c1C(=O)N1CCN(C)CC1`, the fold change was 0.944 (inactive) in experiment [1] (setting [4]) and 0.91 in experiment [1] (setting [5]). Moreover, the cell count in experiment [1] (setting [6]) was 3050; in experiment [1] (setting [7]), 3230. Further, the z-score in experiment [2] (setting [8]) was -0.734 (inactive); in experiment [2] (setting [9]) it was -1.1. Also, the viability is 109% (inactive) in experiment [3] (setting [10]); 113% (inactive) in experiment [3] (setting [11]); 106% (inactive) in experiment [3] (setting [12]); 104% (inactive) in experiment [3] (setting [13]); 117% (inactive) in experiment [3] (setting [14]); 112% (inactive) in experiment [3] (setting [15]). Also, the viability in experiment [3] (setting [16]) was 92.9% (active); in experiment [3] (setting [17]), 98.8% (active); in experiment [3] (setting [18]), 118% (inactive); in experiment [3] (setting [19]) it was 113% (inactive); in experiment [3] (setting [20]) it was 89.6% (active); in experiment [3] (setting [21]) it was 96.9% (active). The viability is 116% (inactive) in experiment [3] (setting [22]); 126% (inactive) in experiment [3] (setting [23]); 96.9% (active) in experiment [3] (setting [24]); 94.2% (active) in experiment [3] (setting [25]); 120% (inactive) in experiment [3] (setting [26]); 125% (inactive) in experiment [3] (setting [27]). For the same molecule, the viability in experiment [3] (setting [28]) is 104% (inactive); in experiment [3] (setting [29]), 102% (inactive); in experiment [3] (setting [30]) it was 122% (inactive); in experiment [3] (setting [31]), 131% (inactive); in experiment [3] (setting [32]) it was 113% (inactive); in experiment [3] (setting [33]), 107% (inactive).
